Test systems include NCI-H23 lung; NCI-H226 lung; NCI-H322M lung; HOP-62 NSCLC; NCI-H460 lung; HOP-92 NSCLC; NCI-H522 lung; A549/ATCC NSCLC; 786-0 renal; COLO 205 colon.
What all share (assay): NCI-60 one-dose screen, 48 h (100 = growth as untreated, 0 = no growth, -100 = all killed)
Holding throughout (conditions): 10 µM unless noted

The structures appear in SMILES notation. This is part of a sample that, as a whole, favours compounds with a hit. Of some 83,000 tested, about 20% had one in any assay.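 96-well plates, one dose, 48 hours. Percent growth reported; active if below 10.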 A number with no mark means an inactive call. Activity calls are given as the source filed them.

Take `COc1ccc2c(OCc3nnc4ccc(-c5ccccc5)nn34)ccnc2c1`: the growth in the experiment on NCI-H23 lung is 70.2% [2.5 µM]; in the experiment on NCI-H226 lung it was 84.7% [2.5 µM]; with NCI-H322M lung, 92% [2.5 µM]; with HOP-62 NSCLC, 77.5% [2.5 µM]; with NCI-H460 lung, 110% [2.5 µM]; in the experiment with HOP-92 NSCLC it was 98.7% [2.5 µM]. Besides, the growth is 85.8% [2.5 µM] in the experiment on NCI-H522 lung, 94.1% [2.5 µM] in the experiment with A549/ATCC NSCLC, 93.7% [2.5 µM] with 786-0 renal and 95.3% [2.5 µM] in the experiment on COLO 205 colon.
On to `COCc1c(-c2ccc(NC(=O)Nc3cc(C(F)(F)F)ccc3F)c(F)c2)c2c(N)ncnn2c1CN1CCOCC1`, for which the growth with NCI-H23 lung is -53.4% (active); with NCI-H226 lung it was -7.25% (active); with NCI-H322M lung, -17% (active); with HOP-62 NSCLC, -58.9% (active); with NCI-H460 lung, -47.2% (active); with HOP-92 NSCLC, -32.8% (active). Also, the growth in the experiment on NCI-H522 lung was -55.3% (active); with A549/ATCC NSCLC it was -18.8% (active); in the experiment on 786-0 renal it was -43.5% (active); with COLO 205 colon, -88.8% (active).
On to `O=C(NOCCO)c1cc(CN2OCCCC2=O)c(F)c(F)c1Nc1ccc(I)cc1F`, for which the growth was 22.7% in the experiment on NCI-H23 lung; 50.9% in the experiment on NCI-H226 lung; 15.4% in the experiment with NCI-H322M lung; 36.8% with HOP-62 NSCLC; 59.4% in the experiment on NCI-H460 lung; -20% (active) in the experiment on HOP-92 NSCLC. The growth with NCI-H522 lung was 45.8%; in the experiment with A549/ATCC NSCLC, 28.9%; in the experiment with 786-0 renal, 64.6%; in the experiment on COLO 205 colon, 5.72% (active).
On to `COc1cc(OC)c(/C=C/S(=O)(=O)Cc2ccc(OC)c(NCC(=O)O)c2)c(OC)c1`, for which the growth is 31.9% with NCI-H23 lung; 61.1% in the experiment on NCI-H226 lung; 47.1% with NCI-H322M lung; 12.6% in the experiment on HOP-62 NSCLC; 1.56% (active) with NCI-H460 lung; 43.9% in the experiment on HOP-92 NSCLC. The growth in the experiment with NCI-H522 lung is -18% (active); in the experiment with A549/ATCC NSCLC, 9.08% (active); with 786-0 renal, 21.9%; in the experiment on COLO 205 colon, -62.1% (active).
Consider `C#Cc1cccc(Nc2ncnc3cc4c(cc23)OCCOCCOCCO4)c1`, for which the growth in the experiment on NCI-H23 lung is 80.5%; with NCI-H226 lung it was 71.3%; in the experiment with NCI-H322M lung it was 1.86% (active); with HOP-62 NSCLC, 56.1%; with NCI-H460 lung, 76.6%; in the experiment with HOP-92 NSCLC, 49.4%. For the same compound, the growth was 0.957% (active) in the experiment with NCI-H522 lung, 42.7% in the experiment on A549/ATCC NSCLC, 51.7% with 786-0 renal and 86.8% with COLO 205 colon.
With `COc1cc2c(Nc3ccc(Br)cc3F)ncnc2cc1OCC1CCN(C)CC1`, the growth with NCI-H23 lung is 52.5%; with NCI-H226 lung it was 57.5%; in the experiment on NCI-H322M lung it was 6.72% (active); with HOP-62 NSCLC, 19.5%; in the experiment on NCI-H460 lung it was 39.9%; with HOP-92 NSCLC it was -12.9% (active). The growth in the experiment with NCI-H522 lung is -31.3% (active); in the experiment on A549/ATCC NSCLC, 22.9%; with 786-0 renal, 15.3%; in the experiment with COLO 205 colon, -13.9% (active).
In the case of `CC(C)CC(=O)Nc1n[nH]c2c1CN(C(=O)C1CCN(C)CC1)C2(C)C`, the growth in the experiment with NCI-H23 lung is 0.542% (active); with NCI-H226 lung it was 7.08% (active); with NCI-H322M lung, 24.4%; in the experiment with HOP-62 NSCLC, -14.3% (active); in the experiment on NCI-H460 lung it was 7.12% (active); in the experiment with HOP-92 NSCLC it was -3.08% (active). The growth in the experiment on NCI-H522 lung is -27.9% (active); in the experiment on A549/ATCC NSCLC, 7.25% (active); with 786-0 renal, 3.99% (active); in the experiment on COLO 205 colon, -76.4% (active).
Consider `Clc1ccc2c(NCCNc3nc(N4CCCC4)nc4ccccc34)ccnc2c1`, for which the growth is 11.4% with NCI-H23 lung; -31.2% (active) in the experiment with NCI-H226 lung; -7.37% (active) with NCI-H322M lung; -47.2% (active) in the experiment with HOP-62 NSCLC; -23.6% (active) in the experiment on NCI-H460 lung; -1.92% (active) in the experiment on HOP-92 NSCLC. The growth is -48% (active) in the experiment on NCI-H522 lung, -4.72% (active) in the experiment with A549/ATCC NSCLC, -77.4% (active) in the experiment with 786-0 renal and -81.4% (active) in the experiment on COLO 205 colon.
On to `COc1cc(C(=O)NNC(=O)c2ccc(NC(=O)CCl)cc2)cc(OC)c1OC`, for which the growth is 78.9% in the experiment on NCI-H23 lung; 95.5% with NCI-H226 lung; 88.5% in the experiment with NCI-H322M lung; 72.7% in the experiment on HOP-62 NSCLC; 99.5% in the experiment on NCI-H460 lung; 99% in the experiment on HOP-92 NSCLC. For the same compound, the growth is -34.4% (active) with NCI-H522 lung, 77% in the experiment with A549/ATCC NSCLC, 95.3% in the experiment with 786-0 renal and 106% in the experiment on COLO 205 colon.
With `COc1cc(F)c(F)c(Nc2ccc(I)cc2F)c1NS(=O)(=O)C1(C[C@H](O)CO)CC1`, the growth in the experiment with NCI-H23 lung was 13%; with NCI-H226 lung, 41.3%; with NCI-H322M lung it was 14.2%; in the experiment on HOP-62 NSCLC, 25.1%; in the experiment on NCI-H460 lung, 27.8%; in the experiment with HOP-92 NSCLC it was -19.1% (active). Also, the growth was 31.4% in the experiment on NCI-H522 lung, 26.3% in the experiment with A549/ATCC NSCLC, 54.5% with 786-0 renal and -0.628% (active) in the experiment on COLO 205 colon.
Consider `COC(=O)[C@]12CC[C@@H](C)[C@H](C)[C@@H]1C1=CC[C@@H]3[C@@]4(C)C(c5cnco5)=C[C@@](C)(CO)C4=CC[C@@]3(C)[C@]1(C)CC2`, for which the growth is 47.8% with NCI-H23 lung; 60% in the experiment on NCI-H226 lung; 86.5% with NCI-H322M lung; 93.7% with HOP-62 NSCLC; 8.07% (active) in the experiment with NCI-H460 lung; 41.8% with HOP-92 NSCLC. The growth was 33.9% with NCI-H522 lung, 47.1% in the experiment with A549/ATCC NSCLC, 70.5% in the experiment on 786-0 renal and 27.2% in the experiment with COLO 205 colon.
As for `CCN(CCCOc1ccc2c(Nc3cc(CC(=O)Nc4cccc(F)c4)[nH]n3)ncnc2c1)CCOP(=O)(O)O`, the growth is 73.4% with NCI-H23 lung; 93.8% in the experiment on NCI-H226 lung; 68.5% with NCI-H322M lung; 56.7% in the experiment with HOP-62 NSCLC; 45% with NCI-H460 lung; 87.6% in the experiment on HOP-92 NSCLC. Further, the growth in the experiment with NCI-H522 lung was 44%; with A549/ATCC NSCLC, 44.1%; in the experiment on 786-0 renal it was 86.5%; with COLO 205 colon it was -7.95% (active).
`O=C(Nc1cccc(Cl)c1)Nc1ncc(CCNc2ncnc3ccsc23)s1`: the growth in the experiment with NCI-H23 lung is 30.6%; in the experiment with NCI-H226 lung, 10.8%; in the experiment on NCI-H322M lung it was 55.5%; in the experiment with HOP-62 NSCLC, 11.8%; with NCI-H460 lung it was 20.1%; with HOP-92 NSCLC, 40.9%. The growth is 13% with NCI-H522 lung, 14.9% in the experiment on A549/ATCC NSCLC, 42.1% with 786-0 renal and -4.76% (active) with COLO 205 colon.

For the origin of these results see PubChem BioAssay (NCI).
